Source: ChEMBL document CHEMBL3433997, “St. Jude Leishmania screening dataset” (2016)

Key:
Type in all cases: functional
[1] = target: Solute carrier family 2, facilitated glucose transporter member 1 (Homo sapiens) (UniProt P11166); assay: ST_JUDE_LEISH: Cytotoxicity at 2uM final concentration against transgenic Leishmania Mexicana promastigotes LmGLUT1 that are glucose transport deficient and complemented with the human glucose transporter GLUT1. Activity is measured by DNA content using SYBR green in vitro
Sequence of Solute carrier family 2, facilitated glucose transporter member 1 (Homo sapiens) (P11166 whole entry): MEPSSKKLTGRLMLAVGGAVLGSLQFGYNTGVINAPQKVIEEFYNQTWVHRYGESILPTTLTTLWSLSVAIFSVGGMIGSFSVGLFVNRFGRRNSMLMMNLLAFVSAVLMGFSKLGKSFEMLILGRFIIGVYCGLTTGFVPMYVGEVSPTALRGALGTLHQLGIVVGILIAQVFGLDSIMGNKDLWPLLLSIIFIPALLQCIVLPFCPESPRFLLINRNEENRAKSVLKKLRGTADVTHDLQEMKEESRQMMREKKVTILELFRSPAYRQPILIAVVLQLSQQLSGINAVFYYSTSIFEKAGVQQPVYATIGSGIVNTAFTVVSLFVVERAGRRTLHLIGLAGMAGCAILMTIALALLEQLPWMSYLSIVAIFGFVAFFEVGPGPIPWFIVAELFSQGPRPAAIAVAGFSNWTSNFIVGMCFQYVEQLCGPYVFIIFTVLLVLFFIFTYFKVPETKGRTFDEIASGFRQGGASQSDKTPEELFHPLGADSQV

[2] = target: Hexose transporter 1 (Plasmodium falciparum) (UniProt O97467); assay: ST_JUDE_LEISH: Cytotoxicity at 2uM final concentration against transgenic Leishmania Mexicana promastigotes LmPfHT that are glucose transport deficient and complemented with the Plasmodium falciparum hexose transporter. Activity is measured by DNA content using SYBR green in vitro
[3] = target: Glucose transporter (Leishmania mexicana) (UniProt O61059); assay: ST_JUDE_LEISH: Cytotoxicity at 2uM final concentration against transgenic Leishmania Mexicana promastigotes LmGT2 that are glucose transport deficient and complemented with the L. Mexicana glucose transporter 2. Activity is measured by DNA content using SYBR green in vitro

SMILES | inhibition [1] [%] | inhibition [2] [%] | inhibition [3] [%]
Cc1cc(CNCC2CCC(CNCCCc3ccccc3)CC2)ccc1O (stereo not drawn) | 9.97 | 8.79 | 7.65
COc1ccc2c(NN=CC=Cc3ccccc3)ccnc2c1 | 9.5 | 6.81 | 11.6
C[C@@H]([C@@H](CCCCc1ccccc1)C(=O)N[C@H](C(=O)Nc1cccnc1)C(C)(C)C)N(O)C=O | 0.14 | -1.56 | 2.12
Cc1ccc(-c2nn3c(O)c4c(nc3c2C)CCCC4)cc1 | -0.48 | 1.68 | 1.28
CC(C)C[C@H](Nc1ccnc(NCC2CCCCC2)n1)C(=O)NCCc1ccccc1 | 3.1 | 0.57 | 0.72
O=S(=O)(NCCN1CCCC1)c1ccc(-c2cccc(CNCc3ccsc3)c2)s1 | 5.4 | 2.42 | -1.72
Cc1ccc(NC(=O)c2ccc(CN3CCCN(CC4CCCCC4)CC3)cc2)cc1 | 7.01 | 8.37 | 9.64
CC(=O)Nc1ccc(OCCCN(Cc2ccccc2OC(F)(F)F)c2ccc(C(F)(F)F)c(C#N)c2)c(Cl)c1 | 2.37 | -1.13 | 1.86
COc1cc2[nH]c(-c3ccc(O)cc3)c(C)c(=O)c2c(OC)c1OC | 2.67 | 0.09 | -2.9
COc1ccc(-c2ccc(CNC3Cc4ccccc4C3)cc2)cc1S(=O)(=O)NCCN1CCCC1 | 1.48 | 3.39 | -0.28
CCc1cn2c3c(cc(C(=O)N[C@@H](Cc4ccccc4)[C@H](O)CNCc4ccc(C)cc4)cc13)N(C)S(=O)(=O)CC2 | -0.24 | 1.57 | 0.38
O=C(/C=C/c1ccccc1O)NCCCCCN1CCC(c2c[nH]c3ccccc23)CC1 | 3.82 | 2.03 | 1.37
CCCOC(=O)c1ccc(OCCCON2C(=N)N=C(N)NC2(C)C)cc1 | 2.28 | -0.38 | 5.01
CCOC(=O)c1ccc(COc2ccc(C)nc2)cc1 | -1.54 | -0.85 | 0.17
CCn1c(-c2nonc2N)nc2c(-c3ccccc3)ncc(OCCCCNCCc3ncc[nH]3)c21 | -0.2 | -0.76 | -0.64
COc1cc(C2CCN(CCCCNC(=O)c3ccc(NC(=O)c4ccc(Cl)c(Cl)c4)cc3)CC2)ccc1OC(C)C | 1.53 | 4.29 | 1.53
CN(C)CCN(C)Cc1ccc(-c2ccc3c(Nc4ccc(Cl)cc4F)ccnc3c2)o1 | 1.16 | 2.08 | 2.79
CN(C)CCC1CCCc2ccc(NC(=O)Nc3cccc(Cl)c3Cl)cc21 (stereo not drawn) | 1.81 | 2.38 | 1.03

SMILES | inhibition [1] [%] | inhibition [2] [%] | inhibition [3] [%]
COc1nc(-n2ccc(=N)cc2)nc2ccccc12 | 12.2 | 13.4 | 2.63
CC[C@H](C)CNC(=O)c1cccc(-c2cccc(CN3CCC(N4CCCC4)CC3)c2)n1 | -2.59 | -0.05 | -0.2
CCCC(C)Nc1nc(C)cc(N[C@@H](Cc2ccccc2)C(=O)NCc2cccc(F)c2)n1 (stereo partly drawn) | 4.14 | 4.96 | 2.68
COc1ccc2nccc([C@@H](O)CN3CCC(NC(=O)C(c4cc5ccccc5o4)N4CCN(c5ccc(F)cc5)CC4)CC3)c2c1 (stereo partly drawn) | 2.59 | 1.79 | 0.13
CCc1ccc(NC(=O)c2ccc(CN3CCCN(Cc4ccc(C)s4)CC3)cc2)cc1 | 3.79 | 5.06 | 2.95
O=C(Cc1cccs1)NCC(c1ccccc1Cl)c1c[nH]c2ccccc12 (stereo not drawn) | 2.89 | 0.74 | 1.14
O=C1Nc2ccccc2/C1=N/NC(=S)N1CCOCC1 | -0.69 | -0.87 | 0.09
COc1cc(-c2ccccc2)ccc1C(=O)Nc1ccc2c(c1)N(C)CCC2 | 4.93 | 2.53 | 3.05
COc1ccc2nccc(NC(=O)C3CCC(NCc4cnc(SC)c([N+](=O)[O-])c4)CC3)c2n1 (stereo not drawn) | 10.5 | 10.3 | 20.7
COc1ccc2c(=NN=Cc3cccnc3)cc(C)[nH]c2c1 | 1.93 | 0.44 | 1.52
Cc1cc2c(/C=C/C(=O)NC3CCC(CCN4CCc5ccc(C#N)cc5CC4)CC3)cccc2[nH]1 (stereo not drawn) | 4 | 4.14 | 3.25
CN(C)CCN(C)Cc1ccc(-c2ccc3c(Nc4ccc(F)cc4Cl)ccnc3c2)o1 | 1.3 | 0.81 | -0.21
CCN(CC)c1ccc(C(=O)Cn2ccc(=N)cc2)cc1 | 1.35 | -0.06 | 0.82
O=C(Nc1ccc(C(F)(F)F)cc1)c1ccc(S(=O)(=O)NC2CCCN(CC3CCCCC3)C2)cc1 (stereo not drawn) | 6.6 | 4.53 | 4.45
CN1CCN(c2ccc(Nc3ncc([N+](=O)[O-])c(Nc4ccccc4O)n3)cc2)CC1 | 2.1 | 3.83 | 1.84
Cc1ccc(NC(=O)c2cccc(CN3CCCN(Cc4cccc(O)c4)CC3)c2)cc1 | -0.49 | 0.65 | 0.25
CCCn1cnc2cc(C(=O)Nc3ccc(-c4cccc(CN(C)C)c4)cc3)ccc2c1=O | 55 | 3.03 | 5.21
CCCNCc1ccc(-c2ccc(CN(CCOC)C(=O)Cc3cccnc3)cc2)nc1 | 0.25 | 1.34 | 3.67
